Rows were chosen to be rich in hits. Some 3.5% of all compounds tested hit in one or more screens of this group.
GPR151 ag: activators of human GPR151; 1% of 650,000 active; Q8TDV0; activation, % at 11.2 µM; PathHunter beta-arrestin GPR151 cells, luminescence; in the data active = activation above about 4.9%;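 note: 0% = median of compound wells and 100% = cells with positive control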
TEAD-YAP inh: TEAD-YAP interaction inhibition. 1.4% of 640,000 active. inhibition, % at 9.12 µM. AID 1259422. HEK-TIYL cells, TEAD-Gal4/YAP UAS-luciferase luminescence; in the data active = inhibition above about 32%;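 note: 0% = median of test compound wells and 100% = reference inhibitor wells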
MITF primary: human MITF inhibition, primary screen | O75030 | inhibition, % at 2.6 µM | AlphaScreen MITF homodimerization, bead proximity signal | 0.91% of 650,000 active; in the data active = inhibition above about 50%;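 note: 0% = vehicle wells with protein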
FBW7 act: activators of human E3 ligase FBW7; AlphaScreen FBW7–phospho-cyclin E peptide binding, activator screen; Q969H0; AID 1259310; normalized activity (activation), % at 26.1 µM; 0.13% of 650,000 active; in the data active = normalized activity above about 1.9%;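 note: purified mutant Fbw7 with reduced substrate affinity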
MITF inh conf: human MITF inhibition, confirmation; shares compounds with MITF primary; AlphaScreen MITF homodimerization, biotin/His-MITF beads; inhibition, % at 2.6 µM; 16% of 4,700 active; AID 1259372;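 active = inhibition above a cutoff derived from the DMSO control wells, cut at about 28% in these data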;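 note: 0% = MITF dimer wells with DMSO only; inhibitors lower the bead chemiluminescence by keeping MITF from dimerizing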
AS interf ctr: counter-screen: compounds optically interfering with AlphaScreen | shares compounds with MITF primary | LysRS AlphaScreen counterscreen, signal interference, triplicate | inhibition, % at 2.6 µM | 7.6% of 4,700 active | AID 1259376;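 active = inhibition above a cutoff derived from the DMSO control wells, cut at about 30% in these data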
Active calls of the source: *.

Cc1ccc(C)c(CN2CCN(C)CC2)c1 was read as GPR151 ag 0.5, TEAD-YAP inh 3.7, MITF primary 62.3*, FBW7 act 0.5, MITF inh conf 2.2 and AS interf ctr 3.8.
Screening CCOC(=O)C1=C(C)OC(N)=C(C#N)C12C(=O)N(CC(N)=O)c1ccccc12 (stereo not drawn) returned GPR151 ag 0.4, TEAD-YAP inh -1.6, MITF primary -27.0 and FBW7 act -0.1.
For Fc1cccc(CCNCc2ccccn2)c1 the results were GPR151 ag 0.3, TEAD-YAP inh -8.3, MITF primary 62.0*, FBW7 act -1.1, MITF inh conf -5.3 and AS interf ctr 5.5.
Screening O=C(COc1ccc(Br)cc1)N1CCN(Cc2ccncc2)CC1 returned GPR151 ag 0.8, TEAD-YAP inh 1.8, MITF primary 100.4*, FBW7 act 0.0, MITF inh conf -4.0 and AS interf ctr -1.5.
Screening CCOc1ccc(CN2CCN(C(C)CC)CC2)cc1 (stereo not drawn) returned GPR151 ag -0.3, TEAD-YAP inh 2.4, MITF primary 66.2*, FBW7 act -0.1, MITF inh conf 1.4 and AS interf ctr -1.2.
Cc1ccccc1CN1CCN(Cc2ccccc2Cl)CC1 was read as GPR151 ag 0.4, TEAD-YAP inh 11.9, MITF primary 11.3 and FBW7 act 0.1.
Screening Cc1cccc(OP(N)(=O)Oc2cccc(C)c2)c1 returned GPR151 ag -1.0, TEAD-YAP inh 3.4, MITF primary -2.1 and FBW7 act -0.1.
COc1cc(CN2CCN(Cc3ccccc3)CC2)cc(Br)c1O was read as GPR151 ag -0.6, TEAD-YAP inh -3.8, MITF primary 50.7*, FBW7 act 0.0, MITF inh conf 2.8 and AS interf ctr 15.8.
For O=C(COc1ccc(Br)cc1)N1CCN(Cc2ccc3c(c2)OCO3)CC1 the results were GPR151 ag 2.1, TEAD-YAP inh 9.4, MITF primary 63.9*, FBW7 act 0.1, MITF inh conf 14.3 and AS interf ctr 25.5.
`CCP(=O)(CC)Nc1cccc(C(F)(F)F)c1` gave GPR151 ag 1.3, TEAD-YAP inh 7.7, MITF primary 7.8 and FBW7 act 0.4.
COc1ccccc1CN1CCN(Cc2ccc(C)cc2)CC1 was read as GPR151 ag 0.3, TEAD-YAP inh 8.2, MITF primary 76.3*, FBW7 act -0.3, MITF inh conf 3.2 and AS interf ctr 7.7.
CC/C(=C\c1sc2ccc(OC)cc2[n+]1CC)SC (tested in a mixture with another compound) was read as GPR151 ag -0.5, TEAD-YAP inh 3.9, MITF primary 10.4 and FBW7 act 0.0.
Cc1ccc(OCC(=O)N2CCN(Cc3ccc(Br)cc3)CC2)cc1 was read as GPR151 ag 1.3, TEAD-YAP inh 4.5, MITF primary 70.3*, FBW7 act -0.1, MITF inh conf 15.5 and AS interf ctr 19.2.
Screening CCN1C(=O)C(=Cc2ccc(O)c(I)c2)C(=O)N(CC)C1=S returned GPR151 ag -0.4, TEAD-YAP inh 7.2, MITF primary 14.5 and FBW7 act -0.5.
O=[N+]([O-])c1ccc(NC2CCCCC2)c2ncccc12 was read as GPR151 ag 0.4, TEAD-YAP inh -9.1, MITF primary 11.8 and FBW7 act -0.4.
For O=C1CCCN1CCCNc1ccc([N+](=O)[O-])c2cnccc12 the results were GPR151 ag 0.6, TEAD-YAP inh -5.0, MITF primary -0.8 and FBW7 act -0.2.
Screening CCc1ccc(CN2CCN(Cc3ccccc3OC)CC2)cc1 returned GPR151 ag 0.1, TEAD-YAP inh -2.8, MITF primary 72.5*, FBW7 act -0.2, MITF inh conf 15.8 and AS interf ctr 18.0.
`CC1=Nc2ccccc2C2C(C(=O)C34CC5CC(CC(C5)C3)C4)C12C#N` (stereo not drawn) gave GPR151 ag 0.5, TEAD-YAP inh -5.0, MITF primary 13.8 and FBW7 act 0.0.
Screening O=C(c1ccccc1)C(CN1CCCC1)c1ccccc1 (stereo not drawn) returned GPR151 ag 0.0, TEAD-YAP inh 54.4*, MITF primary 0.0 and FBW7 act -0.1.
CC1(C)CC2CC(C)(CN2CCC#N)C1 (stereo not drawn) was read as GPR151 ag 0.4, TEAD-YAP inh 2.3, MITF primary 52.8*, FBW7 act -0.1, MITF inh conf -12.3 and AS interf ctr -9.1.
Cc1nc2ccc(I)cc2c(=O)n1-c1ccc([N+](=O)[O-])cc1 was read as GPR151 ag -0.7, TEAD-YAP inh -1.6, MITF primary 14.3 and FBW7 act 0.0.
